Measured values as given in PMC9838217, “Structure of SALL4 zinc finger domain reveals link between AT-rich DNA binding and Okihiro syndrome”.
Where a chain is given by its changes, count along the chain named.

Key:
Assay in all cases: HT-SELEX; high values mean tight binding
Settings in all cases: protein: recombinant; vector His6-GST; dsDNA, one strand shown
SALL4 ZFC4 WT (HT-SELEX) = target: T1, SALL4 ZFC4 WT (HT-SELEX) (Mus musculus, UniProt Q8BX22 870-940)
T1 sequence: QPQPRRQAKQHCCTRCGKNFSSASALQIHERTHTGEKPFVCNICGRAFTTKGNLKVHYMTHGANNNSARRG
Procedure, shortened: (§1)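 In triplicate selections of up to 6 cycles, purified recombinant mouse SALL4 zinc finger cluster 4 (residues 870–940, 1 µg) was incubated 10 min at room temperature with library DNA (1.5 µg, then 200 ng) in 100 µl of 10 mM Tris–HCl pH 7.5, 50 mM NaCl, poly(dI-dC) and DTT, and complexes were captured on Ni2+ beads, washed and PCR-amplified. Sequencing was done on MiSeq with scanning for 6-mers. The binding signal is each canonical k-mer's read fraction, reported as fold change against the initial random library.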

[1] = target: T2, SALL4 ZFC4 R900W (HT-SELEX) (Mus musculus, UniProt Q8BX22 870-940, R900W)
T2 sequence: T1 sequence with R31W
Procedure, shortened: as §1

[2] = target: T3, SALL4 ZFC4 G921D (HT-SELEX) (Mus musculus, UniProt Q8BX22 870-940, G921D)
T3 sequence: T1 sequence with G52D
Procedure, shortened: as §1

| Sequence | binding signal (SALL4 ZFC4 WT (HT-SELEX)) | binding signal [1] | binding signal [2] |
| --- | --- | --- | --- |
| CTTATA | 2.43 ± 0.156 fold-change vs cycle 0 | 2.09 ± 0.123 fold-change vs cycle 0 | 1.82 ± 0.197 fold-change vs cycle 0 |
| ACAGCA | 0.623 ± 0.0211 fold-change vs cycle 0 | 0.694 ± 0.0191 fold-change vs cycle 0 | 0.793 ± 0.0143 fold-change vs cycle 0 |
| ACAAAA | 1.6 ± 0.0623 fold-change vs cycle 0 | 1.61 ± 0.0945 fold-change vs cycle 0 | 1.5 ± 0.125 fold-change vs cycle 0 |
| CGTCAG | 0.341 ± 0.0358 fold-change vs cycle 0 | 0.427 ± 0.0193 fold-change vs cycle 0 | 0.535 ± 0.0656 fold-change vs cycle 0 |
| ACCTAC | 0.796 ± 0.0505 fold-change vs cycle 0 | 0.908 ± 0.0415 fold-change vs cycle 0 | 0.957 ± 0.0179 fold-change vs cycle 0 |
| CATTCC | 0.85 ± 0.0367 fold-change vs cycle 0 | 0.949 ± 0.0747 fold-change vs cycle 0 | 0.981 ± 0.031 fold-change vs cycle 0 |
| GACAAA | 0.966 ± 0.023 fold-change vs cycle 0 | 1.08 ± 0.0338 fold-change vs cycle 0 | 1.1 ± 0.0293 fold-change vs cycle 0 |
| ATATAG | 2.33 ± 0.245 fold-change vs cycle 0 | 1.9 ± 0.143 fold-change vs cycle 0 | 1.74 ± 0.201 fold-change vs cycle 0 |
| CTAAAC | 1.16 ± 0.0729 fold-change vs cycle 0 | 1.33 ± 0.0737 fold-change vs cycle 0 | 1.27 ± 0.0849 fold-change vs cycle 0 |
| GATACA | 1.33 ± 0.0706 fold-change vs cycle 0 | 1.39 ± 0.0615 fold-change vs cycle 0 | 1.37 ± 0.0715 fold-change vs cycle 0 |
| AGCTAG | 0.723 ± 0.0356 fold-change vs cycle 0 | 0.815 ± 0.0265 fold-change vs cycle 0 | 0.874 ± 0.021 fold-change vs cycle 0 |
| CTAACC | 0.863 ± 0.0299 fold-change vs cycle 0 | 0.983 ± 0.0562 fold-change vs cycle 0 | 1.01 ± 0.0396 fold-change vs cycle 0 |
| AGGGTG | 0.486 ± 0.0118 fold-change vs cycle 0 | 0.567 ± 0.0247 fold-change vs cycle 0 | 0.648 ± 0.0341 fold-change vs cycle 0 |
| AAATGT | 1.68 ± 0.0685 fold-change vs cycle 0 | 1.7 ± 0.0668 fold-change vs cycle 0 | 1.58 ± 0.133 fold-change vs cycle 0 |
| CTTTAA | 1.84 ± 0.0654 fold-change vs cycle 0 | 1.95 ± 0.0889 fold-change vs cycle 0 | 1.69 ± 0.149 fold-change vs cycle 0 |
| AGTGTC | 0.664 ± 0.023 fold-change vs cycle 0 | 0.81 ± 0.0199 fold-change vs cycle 0 | 0.9 ± 0.0262 fold-change vs cycle 0 |
| CACTAC | 0.801 ± 0.0178 fold-change vs cycle 0 | 0.9075 ± 0.0089 fold-change vs cycle 0 | 0.938 ± 0.0237 fold-change vs cycle 0 |
| ACCGTG | 0.361 ± 0.00928 fold-change vs cycle 0 | 0.456 ± 0.013 fold-change vs cycle 0 | 0.547 ± 0.0682 fold-change vs cycle 0 |
| CCAATC | 0.76 ± 0.0281 fold-change vs cycle 0 | 0.854 ± 0.0448 fold-change vs cycle 0 | 0.933 ± 0.0316 fold-change vs cycle 0 |
| CCTACG | 0.357 ± 0.0238 fold-change vs cycle 0 | 0.443 ± 0.0174 fold-change vs cycle 0 | 0.524 ± 0.0668 fold-change vs cycle 0 |
| GCTCCA | 0.305 ± 0.0228 fold-change vs cycle 0 | 0.37 ± 0.0101 fold-change vs cycle 0 | 0.505 ± 0.0396 fold-change vs cycle 0 |
| CCTGTC | 0.437 ± 0.00717 fold-change vs cycle 0 | 0.533 ± 0.0129 fold-change vs cycle 0 | 0.619 ± 0.0538 fold-change vs cycle 0 |
| ATTGAC | 1.17 ± 0.0362 fold-change vs cycle 0 | 1.31 ± 0.032 fold-change vs cycle 0 | 1.3 ± 0.0284 fold-change vs cycle 0 |
| AGCCAA | 0.49 ± 0.0194 fold-change vs cycle 0 | 0.55 ± 0.00629 fold-change vs cycle 0 | 0.698 ± 0.0739 fold-change vs cycle 0 |
| GGGACA | 0.383 ± 0.0239 fold-change vs cycle 0 | 0.458 ± 0.0236 fold-change vs cycle 0 | 0.564 ± 0.0569 fold-change vs cycle 0 |
| AAGGTC | 0.725 ± 0.0449 fold-change vs cycle 0 | 0.885 ± 0.0273 fold-change vs cycle 0 | 0.943 ± 0.0196 fold-change vs cycle 0 |
| CAGAAA | 1.12 ± 0.0595 fold-change vs cycle 0 | 1.18 ± 0.0406 fold-change vs cycle 0 | 1.15 ± 0.0688 fold-change vs cycle 0 |
| AACGAC | 0.568 ± 0.0525 fold-change vs cycle 0 | 0.668 ± 0.0478 fold-change vs cycle 0 | 0.771 ± 0.0138 fold-change vs cycle 0 |
| ACCAAA | 1.09 ± 0.0301 fold-change vs cycle 0 | 1.17 ± 0.0218 fold-change vs cycle 0 | 1.18 ± 0.044 fold-change vs cycle 0 |
| AAAGTG | 1.1 ± 0.0306 fold-change vs cycle 0 | 1.23 ± 0.0192 fold-change vs cycle 0 | 1.22 ± 0.0345 fold-change vs cycle 0 |
